High-throughput results deposited in PubChem by The Scripps Research Institute Molecular Screening Center.
hcDAF-12 act: activators of H. contortus DAF-12 nuclear receptor; HEK293 hcDAF-12 lit1-tk-luc reporter, luminescence; 0% DMSO, 100% Δ7-dafachronic acid; activation, % at 6.8 µM; hit rate 1.4% among 370,000;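 active = activation above the mean of all tested compounds plus 3 SD, cut at about 5.5% in these data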
ssDAF-12 act: activates DAF-12 receptor from parasite S. stercoralis | HEK293 ssDAF-12/GRIP1 lit1-tk-luc reporter, luminescence; % of 3 µM dafachronic acid response | hit rate 1% among 370,000 | activation, % at 6.8 µM;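 active = activation above the mean over all tested compounds plus 3 SD, cut at about 0.9% in these data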
DAX1 inh-1: inhibitors of DAX1 repression of SF-1 activated StAR promoter; HEK293T StAR-luciferase reporter, SF-1/DAX-1 repression relief; inhibition, % at 6.8 µM; hit rate 1.1% among 370,000; AID 652010;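 active = inhibition above the mean over all tested compounds plus 3 SD, cut at about 3.6% in these data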;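 also: higher inhibition means more luminescence from relief of DAX-1 repression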
SMARCA2 activ: activators of SMARCA2 function; MG213 cells, MMTV-luciferase reporter, dexamethasone, overnight; activation, % at 9.1 µM; hit rate 1% among 370,000; in the data active = activation above about 7.8%
hgDAF-12 ag: hgDAF-12 agonism, primary luciferase screen; HEK293 GAL4-hgDAF12 UAS-luciferase reporter, agonist luminescence; normalized to butyrate control; activation, % at 6.8 µM; hit rate 1.8% among 370,000; AID 687014;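 active = activation above a cutoff set at the mean of all screened compounds plus 3 SD, cut at about 10% in these data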
DAX1 inh-2: inhibitors of human orphan nuclear receptor DAX1 (NR0B1). P51843. inhibition, % at 6.75 µM. HEK293 Gal4-DAX1 luciferase reporter, luminescence. hit rate 0.99% among 340,000;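 active = inhibition above the mean over all tested compounds plus 3 SD, cut at about 4.2% in these data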;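 also: inhibition shows as a rise in luminescence from relieved DAX1 repression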
Target sequence (P51843 207-470 limits assumed): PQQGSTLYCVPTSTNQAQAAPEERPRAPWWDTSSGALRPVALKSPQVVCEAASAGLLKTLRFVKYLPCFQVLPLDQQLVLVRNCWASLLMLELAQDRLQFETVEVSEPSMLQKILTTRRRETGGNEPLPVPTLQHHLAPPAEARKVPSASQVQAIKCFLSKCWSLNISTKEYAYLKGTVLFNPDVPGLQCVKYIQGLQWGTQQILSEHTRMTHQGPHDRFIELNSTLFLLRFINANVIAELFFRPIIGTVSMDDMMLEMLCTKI
DAX1 inh confirm: confirmation of human DAX1 (NR0B1) inhibitors; HEK293T StAR-promoter luciferase reporter, SF-1/DAX-1 repression; hit rate 87% among 2,400; inhibition, % at 6.8 µM; AID 652134; shares compounds with DAX1 inh-1;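 active = inhibition above the average of every tested compound plus 3 SD, cut at about 3.8% in these data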;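 also: active compounds raise luminescence by relieving repression of the StAR reporter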
Target sequence (P51843 whole entry, looked up): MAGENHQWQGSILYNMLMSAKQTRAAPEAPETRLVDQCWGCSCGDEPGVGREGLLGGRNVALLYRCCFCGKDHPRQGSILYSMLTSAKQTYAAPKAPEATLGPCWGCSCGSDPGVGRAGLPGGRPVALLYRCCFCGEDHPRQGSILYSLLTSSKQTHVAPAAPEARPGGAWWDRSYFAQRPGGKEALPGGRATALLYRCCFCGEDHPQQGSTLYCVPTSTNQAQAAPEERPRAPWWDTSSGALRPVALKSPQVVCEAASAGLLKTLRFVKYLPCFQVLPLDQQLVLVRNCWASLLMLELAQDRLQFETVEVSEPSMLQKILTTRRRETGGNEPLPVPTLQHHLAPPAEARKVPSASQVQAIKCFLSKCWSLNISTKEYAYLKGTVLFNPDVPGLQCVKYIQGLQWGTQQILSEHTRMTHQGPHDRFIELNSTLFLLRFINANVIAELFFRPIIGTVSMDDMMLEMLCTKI
SF1 AF2mut Luc: counter-screen for DAX1 inhibitors: nonselective inhibitors with SF-1 AF2 mutant | shares compounds with DAX1 inh-1 | HEK293 StAR-luciferase, luminescence | inhibition, % at 6.8 µM | hit rate 78% among 2,400;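 active = inhibition above the mean of all tested compounds plus 3 SD, cut at about 3% in these data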
Numbers stand for hits. In the library only some 4.8% were active in any assay of this set; here they are far more common.

How did Cc1cccc(NC(=O)Nc2cccc(C)n2)n1 do in these assays?
hcDAF-12 act: inactive; ssDAF-12 act: inactive; DAX1 inh-1: inactive; SMARCA2 activ: inactive; hgDAF-12 ag: inactive; DAX1 inh-2: inactive

Results for CC(C)(C)N(Cc1cc2ccccc2[nH]c1=O)C(=O)c1cccc([N+](=O)[O-])c1 ?
hcDAF-12 act: inactive; ssDAF-12 act: inactive; DAX1 inh-1: inactive; SMARCA2 activ: inactive; hgDAF-12 ag: inactive; DAX1 inh-2: inactive

Results for Cc1cc(O)c(N=Nc2ccc(C(=O)O)cc2)cc1C ?
hcDAF-12 act: inactive; ssDAF-12 act: inactive; DAX1 inh-1: 5.2; SMARCA2 activ: inactive; hgDAF-12 ag: inactive; DAX1 inh-2: 4.3; DAX1 inh confirm: 21; SF1 AF2mut Luc: 7.7

How did N/C(=N\OC(=O)c1ccco1)c1ccc(Br)cc1 do in these assays?
hcDAF-12 act: inactive; ssDAF-12 act: inactive; DAX1 inh-1: 4.7; SMARCA2 activ: inactive; hgDAF-12 ag: inactive; DAX1 inh-2: inactive; DAX1 inh confirm: 7.2; SF1 AF2mut Luc: 4.4

Results for O=C(CNC(=O)c1cccs1)Nc1ncccc1O ?
hcDAF-12 act: inactive; ssDAF-12 act: inactive; DAX1 inh-1: 4.5; SMARCA2 activ: inactive; hgDAF-12 ag: inactive; DAX1 inh-2: inactive; DAX1 inh confirm: inactive; SF1 AF2mut Luc: inactive

How did O=C(CSc1nnc2c(n1)[nH]c1ccc(F)cc12)Nc1ccccc1F do in these assays?
hcDAF-12 act: inactive; ssDAF-12 act: inactive; DAX1 inh-1: inactive; SMARCA2 activ: inactive; hgDAF-12 ag: inactive; DAX1 inh-2: inactive

How did COC(=O)c1ccccc1NC(=O)c1c(Br)cnn1C do in these assays?
hcDAF-12 act: inactive; ssDAF-12 act: inactive; DAX1 inh-1: inactive; SMARCA2 activ: inactive; hgDAF-12 ag: inactive; DAX1 inh-2: inactive

Results for O=c1cc(CSc2nnc(NC3CCCCC3)s2)nc2sccn12 ?
hcDAF-12 act: inactive; ssDAF-12 act: inactive; DAX1 inh-1: inactive; SMARCA2 activ: inactive; hgDAF-12 ag: inactive; DAX1 inh-2: inactive

How did CN(C(=O)CSc1nc2ccccc2n1C)C1CCS(=O)(=O)C1 (centres undefined) do in these assays?
hcDAF-12 act: inactive; ssDAF-12 act: inactive; DAX1 inh-1: inactive; SMARCA2 activ: inactive; hgDAF-12 ag: inactive; DAX1 inh-2: inactive

How did N#CCCN(C(=O)COC(=O)c1ccc2ccccc2n1)c1ccccc1 do in these assays?
hcDAF-12 act: inactive; ssDAF-12 act: inactive; DAX1 inh-1: inactive; SMARCA2 activ: inactive; hgDAF-12 ag: inactive; DAX1 inh-2: inactive

How did O=C(CCS(=O)(=O)c1ccccc1)N1CCN(c2ccccc2)CC1 do in these assays?
hcDAF-12 act: inactive; ssDAF-12 act: inactive; DAX1 inh-1: 9.3; SMARCA2 activ: inactive; hgDAF-12 ag: inactive; DAX1 inh-2: inactive; DAX1 inh confirm: 6.8; SF1 AF2mut Luc: 3.7

What do the screens show for `COC(=O)[C@]12CCCCC=C1N(CCc1ccc(OC)c(OC)c1)C(=O)[C@H](CC(=O)NCc1cccc3ccccc13)C2`?
hcDAF-12 act: inactive; ssDAF-12 act: inactive; DAX1 inh-1: 4.6; SMARCA2 activ: inactive; hgDAF-12 ag: inactive; DAX1 inh confirm: inactive; SF1 AF2mut Luc: 6.3

What do the screens show for `CCc1nnc(NC(=O)C2COc3ccccc3O2)s1` (centres undefined)?
hcDAF-12 act: inactive; ssDAF-12 act: inactive; DAX1 inh-1: 4.5; SMARCA2 activ: inactive; hgDAF-12 ag: inactive; DAX1 inh-2: inactive; DAX1 inh confirm: 6.3; SF1 AF2mut Luc: 4.0

Results for CC(=O)c1ccc(NC(=O)C2CCCN2S(=O)(=O)c2ccc(F)cc2)cc1 (centres undefined) ?
hcDAF-12 act: inactive; ssDAF-12 act: inactive; DAX1 inh-1: inactive; SMARCA2 activ: inactive; hgDAF-12 ag: inactive; DAX1 inh-2: inactive

What do the screens show for `Cc1ccccc1Cn1nnc(C(=O)Nc2ccc3c(c2)OCCO3)c1N`?
hcDAF-12 act: inactive; ssDAF-12 act: inactive; DAX1 inh-1: 6.2; SMARCA2 activ: inactive; hgDAF-12 ag: inactive; DAX1 inh-2: inactive; DAX1 inh confirm: 8.7; SF1 AF2mut Luc: 7.4

Results for Cc1ccc2cc3cc(C(=O)NC4CCCCC4)oc3nc2c1 ?
hcDAF-12 act: inactive; ssDAF-12 act: inactive; DAX1 inh-1: 5.5; SMARCA2 activ: inactive; hgDAF-12 ag: inactive; DAX1 inh-2: inactive; DAX1 inh confirm: inactive; SF1 AF2mut Luc: inactive

Results for CC1CCN(CCCNC(=O)CCc2nnc3n(CCc4ccccc4)c(=O)c4ccccc4n23)CC1 ?
hcDAF-12 act: inactive; ssDAF-12 act: inactive; DAX1 inh-1: 5.7; SMARCA2 activ: inactive; hgDAF-12 ag: inactive; DAX1 inh-2: inactive; DAX1 inh confirm: inactive; SF1 AF2mut Luc: inactive

Results for Cc1cc(C)n(-c2ccc(C(=O)Nc3ccccn3)cc2)n1 ?
hcDAF-12 act: inactive; ssDAF-12 act: inactive; DAX1 inh-1: 4.7; SMARCA2 activ: inactive; hgDAF-12 ag: 12; DAX1 inh-2: inactive; DAX1 inh confirm: 11; SF1 AF2mut Luc: 5.4

What do the screens show for `O=C(Nc1ccccc1Cl)NC1CCCCCCC1`?
hcDAF-12 act: inactive; ssDAF-12 act: inactive; DAX1 inh-1: 5.2; SMARCA2 activ: inactive; hgDAF-12 ag: inactive; DAX1 inh-2: inactive; DAX1 inh confirm: 3.8; SF1 AF2mut Luc: inactive

What do the screens show for `COc1ccc(N2C(=O)c3ccccc3NC23CCCCC3)cc1`?
hcDAF-12 act: inactive; ssDAF-12 act: inactive; DAX1 inh-1: 4.5; SMARCA2 activ: inactive; hgDAF-12 ag: 12.1; DAX1 inh-2: inactive; DAX1 inh confirm: 13.0; SF1 AF2mut Luc: 6.5

Results for CCc1cccc2c(C(=O)CN3C(=O)C(=O)N(C4CCCC4)C3=O)c[nH]c12 ?
hcDAF-12 act: inactive; ssDAF-12 act: inactive; DAX1 inh-1: inactive; SMARCA2 activ: inactive; hgDAF-12 ag: inactive; DAX1 inh-2: inactive

What do the screens show for `CC(=O)Nc1ccc(NC(=S)NC(=O)C2CC2)cc1`?
hcDAF-12 act: inactive; ssDAF-12 act: inactive; DAX1 inh-1: inactive; SMARCA2 activ: inactive; hgDAF-12 ag: inactive; DAX1 inh-2: inactive

What do the screens show for `Cc1ccn2c(Cc3ccccc3)c(-c3ccccc3)nc2c1`?
hcDAF-12 act: inactive; ssDAF-12 act: inactive; DAX1 inh-1: 5.5; SMARCA2 activ: inactive; hgDAF-12 ag: 11.2; DAX1 inh-2: inactive; DAX1 inh confirm: inactive; SF1 AF2mut Luc: inactive

How did O=C1NC(=S)SC1=Cc1cccs1 do in these assays?
hcDAF-12 act: inactive; ssDAF-12 act: inactive; DAX1 inh-1: inactive; SMARCA2 activ: inactive; hgDAF-12 ag: inactive; DAX1 inh-2: inactive
